# Reference: PubChem BioAssay (EPA / NIEHS)
# Active and inactive are the calls of the source. Rule for the calls: active = hit-call score of the fitted dose curve at least 0.9, where 1 is the maximum; inactive = score below 0.9.
# What was measured:
# [1] = ATG_CRE_CIS: Attagene CIS-FACTORIAL HepG2 Assay for human cAMP Responsive Element (CRE) binding protein 3 (AID 2282926); conditions: HepG2 CRE cis-reporter, Attagene multiplexed mRNA; actives raise or lower the signal
# Outline: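 Liver-derived HepG2, transfected with a CRE-containing reporter panel, exposed 24 h; transcript levels sized and quantified by capillary electrophoresis of labelled amplicons; signal changes either way referenced to vehicle.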
# [2] = molecular target: CCAAT/enhancer-binding protein beta (Homo sapiens) (UniProt P17676); experiment: ATG_C_EBP_CIS: Attagene CIS-FACTORIAL HepG2 Assay for human CCAAT/Enhancer Binding Protein (C/EBP) beta (AID 2282927); conditions: HepG2 Attagene cis-factorial transcription factor reporter; actives raise or lower the signal
# CCAAT/enhancer-binding protein beta (Homo sapiens), sequence (P17676 whole entry, looked up): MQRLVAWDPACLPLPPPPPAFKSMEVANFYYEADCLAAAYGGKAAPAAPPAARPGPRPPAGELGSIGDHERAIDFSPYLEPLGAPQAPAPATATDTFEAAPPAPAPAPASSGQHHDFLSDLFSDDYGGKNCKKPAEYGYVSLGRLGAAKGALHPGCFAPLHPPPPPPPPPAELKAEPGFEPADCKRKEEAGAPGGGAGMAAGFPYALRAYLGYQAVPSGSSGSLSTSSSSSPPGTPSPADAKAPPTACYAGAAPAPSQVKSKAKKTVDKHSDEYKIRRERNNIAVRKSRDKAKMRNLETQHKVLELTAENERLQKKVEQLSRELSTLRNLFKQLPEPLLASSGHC
# Outline: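 Following a 24 h incubation with test chemical, transfected HepG2 cells yielded RNA whose reporter transcripts were quantified by RT-PCR and fluorescent capillary electrophoresis, with DMSO serving as baseline for bidirectional fitting.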
# [3] = ATG_CMV_CIS: Attagene CIS-FACTORIAL HepG2 Assay for human CMV (Internal Marker) (AID 2282928); conditions: HepG2 CMV promoter reporter, transcription factor profiling; actives raise or lower the signal;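 note: endpoint acts as a background internal control marker rather than a target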
# Outline: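 Fluorescence intensity of RT-PCR-derived reporter fragments, resolved by capillary electrophoresis, gives the signal. HepG2 liver cells bearing transfected cis-element reporters were treated 24 h; activity in either direction was fit relative to DMSO-treated controls.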
# [4] = ATG_DR4_LXR_CIS: Attagene CIS-FACTORIAL HepG2 Assay for human Liver X Receptor (LXR), DR4 submotif (AID 2282929); conditions: HepG2 Attagene DR4 cis-reporter, mRNA transcription; actives raise or lower the signal
# Outline: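 The endpoint is DR4-element-driven reporter transcripts after 24 h chemical exposure of transfected HepG2 cells. These were measured via RT-PCR and capillary electrophoresis, and gain or loss of signal was fitted relative to DMSO controls.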
# [5] = ATG_AP_1_CIS: Attagene CIS-FACTORIAL HepG2 Assay for human Activator Protein 1 (AP-1) (AID 2282931); conditions: HepG2 Attagene cis-factorial AP-1 reporter mRNA; actives raise or lower the signal
# Outline: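 Readout is reporter transcript level from endogenous transcription factor activity, quantified by RT-PCR with fluorescent primer extension and capillary electrophoresis. Transiently transfected HepG2 cells, 24 h exposure. Curves fitted both directions versus DMSO.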
# [6] = ATG_AP_2_CIS: Attagene CIS-FACTORIAL HepG2 Assay for human Activator Protein 2 (AP-2) (AID 2282932); conditions: HepG2 AP-2 cis-reporter, Attagene transcription factor profiling; actives raise or lower the signal
# Outline: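 Cells (HepG2) transfected with promoter-driven reporter constructs, treated 24 h. Total RNA reverse-transcribed, reporter cDNA PCR-amplified, FAM-labelled by primer extension, digested, resolved by capillary electrophoresis. Activity fitted both directions versus DMSO.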
# [7] = ATG_BRE_CIS: Attagene CIS-FACTORIAL HepG2 Assay for human Bone Morphogenetic Protein (BMP) Response Element (BRE) (AID 2282933); conditions: HepG2 BMP response element reporter, Attagene transcription factor profiling; actives raise or lower the signal
# Outline: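 Multiplexed cis-reporter assay, HepG2, 24 h exposure. mRNA from reporter units quantified via RT-PCR/CE; DMSO baseline; bidirectional curve fit.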
# [8] = molecular target: Transcription factor E2F1 (Homo sapiens) (UniProt Q01094); experiment: ATG_E2F_CIS: Attagene CIS-FACTORIAL HepG2 Assay for human E2F Transcription Factor 1 (AID 2282935); conditions: HepG2 Attagene cis-reporter, E2F reporter RNA transcripts; actives raise or lower the signal
# Transcription factor E2F1 (Homo sapiens), sequence (Q01094 whole entry, looked up): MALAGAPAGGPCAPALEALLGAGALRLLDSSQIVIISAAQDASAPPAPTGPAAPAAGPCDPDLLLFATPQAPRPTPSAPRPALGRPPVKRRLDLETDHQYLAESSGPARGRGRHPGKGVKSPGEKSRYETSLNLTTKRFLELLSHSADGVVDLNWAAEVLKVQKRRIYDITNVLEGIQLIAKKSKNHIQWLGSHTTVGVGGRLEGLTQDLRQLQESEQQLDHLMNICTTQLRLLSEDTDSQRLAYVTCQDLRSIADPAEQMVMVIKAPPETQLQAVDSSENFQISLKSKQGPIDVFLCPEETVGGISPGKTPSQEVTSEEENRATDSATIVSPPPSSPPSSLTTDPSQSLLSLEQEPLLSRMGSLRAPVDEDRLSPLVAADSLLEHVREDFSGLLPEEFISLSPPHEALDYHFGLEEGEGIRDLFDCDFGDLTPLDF
# Outline: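 First, HepG2 cells were transfected with reporter transcription units. Next, they were dosed for 24 h. Then RNA was isolated, converted to cDNA, PCR-amplified, FAM-labeled, HpaI-digested and analyzed by capillary electrophoresis.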
# [9] = molecular target: Aryl hydrocarbon receptor (Homo sapiens) (UniProt P35869); experiment: ATG_Ahr_CIS: Attagene CIS-FACTORIAL HepG2 Assay for human Aryl Hydrocarbon Receptor (Ahr) (AID 2282930); conditions: HepG2 AhR cis-factorial reporter transcription; actives raise or lower the signal
# Aryl hydrocarbon receptor (Homo sapiens), sequence (P35869 whole entry, looked up): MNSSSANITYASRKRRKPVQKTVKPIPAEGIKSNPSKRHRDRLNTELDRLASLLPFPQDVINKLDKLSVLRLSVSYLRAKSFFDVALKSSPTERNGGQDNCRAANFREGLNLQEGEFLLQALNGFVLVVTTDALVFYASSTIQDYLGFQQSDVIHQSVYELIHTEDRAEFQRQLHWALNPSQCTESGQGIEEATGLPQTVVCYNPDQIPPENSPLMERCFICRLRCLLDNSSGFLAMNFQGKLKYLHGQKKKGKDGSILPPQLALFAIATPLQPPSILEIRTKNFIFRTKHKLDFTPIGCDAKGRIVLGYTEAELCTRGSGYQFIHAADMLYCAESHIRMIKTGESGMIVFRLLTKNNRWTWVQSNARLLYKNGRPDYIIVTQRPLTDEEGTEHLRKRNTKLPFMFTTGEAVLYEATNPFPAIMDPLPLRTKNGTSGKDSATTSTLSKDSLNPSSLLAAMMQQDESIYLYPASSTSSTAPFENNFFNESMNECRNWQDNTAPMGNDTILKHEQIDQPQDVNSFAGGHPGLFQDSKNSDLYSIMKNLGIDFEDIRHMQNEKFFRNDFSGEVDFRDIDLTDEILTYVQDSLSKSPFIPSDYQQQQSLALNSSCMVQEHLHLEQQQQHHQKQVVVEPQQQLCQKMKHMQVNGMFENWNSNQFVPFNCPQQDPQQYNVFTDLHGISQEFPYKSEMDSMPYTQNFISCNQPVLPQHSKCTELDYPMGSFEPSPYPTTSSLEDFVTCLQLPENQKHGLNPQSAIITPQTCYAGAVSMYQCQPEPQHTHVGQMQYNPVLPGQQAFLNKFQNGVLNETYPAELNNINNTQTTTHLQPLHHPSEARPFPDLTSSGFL
# Outline: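 Values derive from bidirectional fitting against DMSO negative control. Underlying signal: cis-element reporter mRNA in transiently transfected HepG2, harvested 24 h post-dose and measured by RT-PCR plus capillary electrophoresis.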
# [10] = molecular target: Retinoic acid receptor alpha (Homo sapiens) (UniProt P10276); experiment: ATG_DR5_RAR_CIS: Attagene CIS-FACTORIAL HepG2 Assay for human Retinoic Acid Receptor Alpha (RARE), DR5 submotif (AID 2282934); conditions: HepG2 Attagene cis-factorial RARE DR5 reporter, mRNA; actives raise or lower the signal;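 for AC50: reporter responds to endogenous RAR alpha beta and gamma in HepG2 not RARA alone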
# Retinoic acid receptor alpha (Homo sapiens), sequence (P10276 whole entry, looked up): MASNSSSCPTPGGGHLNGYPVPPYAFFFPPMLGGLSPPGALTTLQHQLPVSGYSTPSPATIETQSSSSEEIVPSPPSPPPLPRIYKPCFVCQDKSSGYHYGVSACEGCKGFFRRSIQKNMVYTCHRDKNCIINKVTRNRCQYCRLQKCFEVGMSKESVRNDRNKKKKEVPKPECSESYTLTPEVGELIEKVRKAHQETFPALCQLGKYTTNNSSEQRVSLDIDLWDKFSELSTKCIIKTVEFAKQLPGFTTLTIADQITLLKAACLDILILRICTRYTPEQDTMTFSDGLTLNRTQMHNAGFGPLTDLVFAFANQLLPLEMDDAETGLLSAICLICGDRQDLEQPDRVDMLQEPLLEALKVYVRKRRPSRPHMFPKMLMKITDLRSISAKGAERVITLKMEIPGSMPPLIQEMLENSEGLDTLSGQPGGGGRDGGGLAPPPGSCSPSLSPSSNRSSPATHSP
# Outline: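 Endpoint fitted in both directions relative to DMSO as negative control. It reflects DR5 cis-element reporter mRNA induction in transiently transfected HepG2 cells, measured 24 h after dosing through RT-PCR and fluorescent capillary electrophoresis.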
compound,measurement,setting,value
CC(=O)CC(c1ccccc1)c1c(O)c2ccccc2oc1=O (stereo not given),outcome,[1],inactive
same,outcome,[2],inactive
same,outcome,[3],inactive
same,outcome,[4],inactive
same,outcome,[5],inactive
same,outcome,[6],inactive
same,outcome,[7],inactive
same,outcome,[8],inactive
O=C1c2c(O)cccc2Cc2cccc(O)c21,outcome,[1],inactive
same,outcome,[2],inactive
same,outcome,[3],inactive
same,outcome,[4],inactive
same,AC50,[9],61.7 µM (active)
same,outcome,[6],inactive
same,outcome,[7],inactive
same,outcome,[8],inactive
CCCCC(CC)COC(=O)CCCCCCCC(=O)OCC(CC)CCCC (stereo not given),outcome,[1],inactive
same,outcome,[2],inactive
same,outcome,[3],inactive
same,outcome,[4],inactive
same,outcome,[6],inactive
same,outcome,[7],inactive
same,outcome,[8],inactive
CC(C)c1cccc(C(C)C)c1NC(=O)NS(=O)(=O)c1cc(C(C)(C)O)co1,outcome,[1],inactive
same,outcome,[2],inactive
same,outcome,[3],inactive
same,outcome,[4],inactive
same,outcome,[6],inactive
same,outcome,[7],inactive
same,outcome,[10],inactive
same,outcome,[8],inactive
CC(C)(C)c1ccccc1,outcome,[1],inactive
same,outcome,[2],inactive
same,outcome,[3],inactive
same,outcome,[4],inactive
same,outcome,[5],inactive
same,outcome,[6],inactive
same,outcome,[7],inactive
same,outcome,[10],inactive
same,outcome,[8],inactive
O=[Si]=O,outcome,[1],inactive
same,outcome,[2],inactive
same,outcome,[3],inactive
same,outcome,[4],inactive
same,outcome,[5],inactive
same,outcome,[6],inactive
same,outcome,[7],inactive
same,outcome,[10],inactive
same,outcome,[8],inactive
NC(=Nc1ccccc1)Nc1ccccc1,outcome,[1],inactive
same,outcome,[2],inactive
same,outcome,[3],inactive
same,AC50,[4],61.8 µM (active)
same,AC50,[9],13.1 µM (active)
same,outcome,[6],inactive
same,outcome,[7],inactive
same,outcome,[8],inactive
O=C(O)CN(CC(=O)O)CC(=O)O,outcome,[1],inactive
same,outcome,[2],inactive
same,outcome,[3],inactive
same,outcome,[4],inactive
same,outcome,[5],inactive
same,outcome,[6],inactive
same,outcome,[7],inactive
same,outcome,[10],inactive
same,outcome,[8],inactive
COC(=O)CCC(=O)OC,outcome,[1],inactive
same,outcome,[2],inactive
same,outcome,[3],inactive
same,outcome,[4],inactive
same,outcome,[5],inactive
same,outcome,[6],inactive
same,outcome,[7],inactive
same,outcome,[8],inactive
C/C=C/c1ccc(OC)cc1,outcome,[1],inactive
same,outcome,[2],inactive
same,outcome,[3],inactive
same,outcome,[4],inactive
same,outcome,[9],inactive
same,outcome,[6],inactive
same,outcome,[7],inactive
same,outcome,[8],inactive
CCC(C)N(C)C(=O)c1cc2ccccc2c(-c2ccccc2Cl)n1 (stereo not given),outcome,[1],inactive
same,outcome,[2],inactive
same,AC50,[3],46 µM (active)
same,AC50,[4],31.8 µM (active)
same,outcome,[9],inactive
same,outcome,[6],inactive
same,AC50,[7],97.4 µM (active)
same,outcome,[8],inactive
O=C(O)c1cccnc1,outcome,[1],inactive
same,outcome,[2],inactive
same,outcome,[3],inactive
same,outcome,[9],inactive
same,outcome,[6],inactive
same,outcome,[7],inactive
same,outcome,[8],inactive
O=C(O)c1[nH]n(-c2ccc(S(=O)(=O)O)cc2)c(=O)c1N=Nc1ccc(S(=O)(=O)O)cc1,outcome,[1],inactive
same,outcome,[2],inactive
same,outcome,[3],inactive
same,outcome,[4],inactive
same,AC50,[9],58.7 µM (active)
same,outcome,[6],inactive
same,outcome,[7],inactive
same,outcome,[8],inactive
CC(C)(O)c1ccc(CNC(=O)c2cccnc2Oc2ccc(F)cc2)cc1,outcome,[1],inactive
same,outcome,[2],inactive
same,outcome,[3],inactive
same,AC50,[4],0.184 µM (active)
same,outcome,[5],inactive
same,outcome,[6],inactive
same,outcome,[7],inactive
same,outcome,[10],inactive
same,outcome,[8],inactive
CN(C)CCCN(C)CCCN(C)C,outcome,[1],inactive
same,outcome,[2],inactive
same,outcome,[3],inactive
same,AC50,[4],24.5 µM (active)
same,outcome,[9],inactive
same,outcome,[6],inactive
same,outcome,[7],inactive
same,outcome,[8],inactive
COc1ccc(C(=O)Nc2nc3ccccc3c(NCc3ccccc3)c2C#N)cc1,outcome,[1],inactive
same,outcome,[2],inactive
same,AC50,[3],3.82 µM (active)
same,outcome,[4],inactive
same,AC50,[9],0.421 µM (active)
same,outcome,[6],inactive
same,outcome,[7],inactive
same,outcome,[8],inactive
CC1(C)C(=O)NC(=O)N1CO,outcome,[1],inactive
same,outcome,[2],inactive
same,outcome,[3],inactive
same,outcome,[4],inactive
same,outcome,[9],inactive
same,outcome,[6],inactive
same,outcome,[7],inactive
same,outcome,[8],inactive
Cc1cc(Cc2ccc(N)c(C)c2)ccc1N,outcome,[1],inactive
same,outcome,[2],inactive
same,outcome,[3],inactive
same,outcome,[4],inactive
same,outcome,[6],inactive
same,outcome,[7],inactive
same,outcome,[10],inactive
same,outcome,[8],inactive
Oc1ccccc1O,outcome,[1],inactive
same,outcome,[2],inactive
same,AC50,[3],25 µM (active)
same,outcome,[4],inactive
same,outcome,[6],inactive
same,outcome,[7],inactive
same,outcome,[10],inactive
same,outcome,[8],inactive
COc1ccc(OC(F)(F)F)cc1CN[C@H]1CCCN[C@H]1c1ccccc1,outcome,[1],inactive
same,outcome,[2],inactive
same,outcome,[3],inactive
same,outcome,[4],inactive
same,outcome,[9],inactive
same,outcome,[6],inactive
same,outcome,[7],inactive
same,outcome,[8],inactive
CCCCc1nc2cccnc2n1Cc1ccc(-c2ccccc2-c2nnn[nH]2)cc1,outcome,[1],inactive
same,outcome,[2],inactive
same,outcome,[3],inactive
same,outcome,[4],inactive
same,outcome,[9],inactive
same,outcome,[6],inactive
same,outcome,[7],inactive
same,outcome,[8],inactive
O=C1OC(c2ccc(O)cc2)(c2ccc(O)cc2)c2ccccc21,AC50,[1],27.2 µM (active)
same,AC50,[2],184 µM (active)
same,AC50,[3],177 µM (active)
same,AC50,[4],54.9 µM (active)
same,AC50,[5],169 µM (active)
same,AC50,[6],48.1 µM (active)
same,outcome,[7],inactive
same,AC50,[10],4.2 µM (active)
same,outcome,[8],inactive
S=c1[nH]c2ccccc2s1,outcome,[1],inactive
same,outcome,[2],inactive
same,AC50,[3],100 µM (active)
same,outcome,[4],inactive
same,outcome,[6],inactive
same,AC50,[7],7.98 µM (active)
same,outcome,[10],inactive
same,outcome,[8],inactive
CC(=O)[C@@]1(O)CC[C@H]2[C@@H]3CCC4=CC(=O)CC[C@]4(C)[C@H]3CC[C@@]21C,outcome,[1],inactive
same,outcome,[2],inactive
same,outcome,[3],inactive
same,outcome,[4],inactive
same,outcome,[6],inactive
same,outcome,[7],inactive
same,outcome,[10],inactive
same,outcome,[8],inactive
